Consider 64 compounds from PubChem BioAssay AID1024 (Sanford-Burnham Center for Chemical Genomics, 2008).

The campaign covered roughly 96,000 compounds. About 1,400 (1.5%) were called active.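 Rule for the calls: active = activation factor of 2 or more for CYP2C9 at a 5 µM dose; inactive = the rest.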 Many of the other results were omitted from the sample, so actives are more common in it than they were.

For the experiment, the target named is Cytochrome P450 2C9 (Homo sapiens) (UniProt P11712). Description: enhancers of cytochrome P450 2C9 turnover – biochemical, luminescence, primary screen (AID 1024).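 Note: 0 = sulfaphenazole-blocked wells and 1 = vehicle-only wells.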 Conditions: recombinant CYP2C9, luciferin-H conversion, at 5 µM, active compounds read high, factor 1 = untreated enzyme, 0 = blocked.
Chain of Cytochrome P450 2C9 (Homo sapiens) (P11712 whole entry, looked up): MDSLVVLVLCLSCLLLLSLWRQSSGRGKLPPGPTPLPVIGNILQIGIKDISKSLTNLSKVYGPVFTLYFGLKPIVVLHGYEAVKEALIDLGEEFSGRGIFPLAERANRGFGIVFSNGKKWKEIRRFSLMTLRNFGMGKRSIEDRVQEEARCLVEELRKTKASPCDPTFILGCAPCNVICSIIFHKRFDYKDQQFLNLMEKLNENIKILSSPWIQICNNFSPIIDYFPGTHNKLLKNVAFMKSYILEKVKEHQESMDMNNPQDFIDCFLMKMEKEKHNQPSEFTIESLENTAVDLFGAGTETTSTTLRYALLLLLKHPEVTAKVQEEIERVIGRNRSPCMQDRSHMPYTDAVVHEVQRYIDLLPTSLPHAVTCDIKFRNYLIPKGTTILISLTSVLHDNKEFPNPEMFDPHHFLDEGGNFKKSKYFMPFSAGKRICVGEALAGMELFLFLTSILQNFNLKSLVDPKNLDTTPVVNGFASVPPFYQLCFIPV
For `Cc1nc2cc(NC(=O)CSc3nc4c(C)cccc4cc3C#N)ccc2s1`, the activation factor was 0.7 (inactive).

With `O=C(NCc1cccs1)C1CCN(S(=O)(=O)c2ccc3c(c2)OCCO3)CC1`, the activation factor is 2.7 (active).

`CC1CCN(C(NC(=O)c2ccco2)C(=O)c2ccccc2)CC1` (centres undefined): the activation factor is 0.3 (inactive).

Consider `COc1ccc(NC(=O)c2cccc(NC(=O)c3ccco3)c2)c(OC)c1`, for which the activation factor was 1.5 (inactive).

For `COc1cccc(/C=N\Nc2nncc(-c3ccccc3)n2)c1`, the activation factor was 0.9 (inactive).

For the compound `CCOC(=O)N1CCN(CC(=O)n2c(C)c(C)c3ccccc32)CC1`, the activation factor was 2.3 (active).

`CN1OC(COC(=O)c2ccc(Cl)cc2)CC1c1ccccc1` (centres undefined): the activation factor was 0.6 (inactive).

`CCCC(=O)Nc1nc2ccc(NC(=O)c3cccnc3)cc2s1`: the activation factor was 0.7 (inactive).

With `COc1ccc(Cl)cc1C(=O)Nc1ccc(N(C)C(C)=O)cc1`, the activation factor is 3.1 (active).

On to `CCOC(=O)c1sc(C)c2c1NC(C)(c1cccc3ccccc13)NC2=O` (centres undefined), for which the activation factor was 0 (inactive).

With `COc1cccc(C(=O)NNC(=O)c2ccccc2Br)c1`, the activation factor is 2.8 (active).

`CCc1cc(C(c2ccccc2OC)N2CCOCC2)c(NC(=O)c2ccccc2)s1` (centres undefined): the activation factor is 0.1 (inactive).

As for `Cc1cc([N+](=O)[O-])ccc1NCc1cccc([N+](=O)[O-])c1`, the activation factor is 1 (inactive).

On to `Cc1ccc(NC(=O)C2CC(c3ccc(F)cc3)=NO2)cc1` (centres undefined), for which the activation factor was 0.8 (inactive).

For `COc1ccccc1NC(=O)/C=C/C(N)=O`, the activation factor was 1.2 (inactive).

Regarding `CC(C)C(C)NC(=O)COc1ncnc2ccccc12` (centres undefined), the activation factor is 0.9 (inactive).

As for `Cc1c(Nc2cc(N3CCCC(C)C3)c3nonc3c2[N+](=O)[O-])c(=O)n(-c2ccccc2)n1C` (centres undefined), the activation factor is 0.6 (inactive).

In the case of `Cc1nc2ccc(NC(=O)C(F)(F)F)cc2o1`, the activation factor is 1 (inactive).

With `Cc1cccc(-n2cnc(C(=O)Nc3cccnc3)c2)n1`, the activation factor is 0.1 (inactive).

`COc1ccccc1C(=O)C(O)c1ccccc1OC` (centres undefined): the activation factor is 1 (inactive).

Regarding `CCOC(=O)N1CCN(C(=O)c2n[nH]c(=O)c3ccccc23)CC1`, the activation factor was 1 (inactive).

`Cc1cc(C)c(S(=O)(=O)NCCCN2CCOCC2)cc1Br`: the activation factor was 2 (active).

As for `COC(=O)c1cc(Cl)c(NC(=O)c2ccco2)cc1OC`, the activation factor is 2.4 (active).

Turning to `Cc1cc(C)c2c(-n3cccc3)c(C(=O)NNS(=O)(=O)c3ccc(F)cc3)sc2n1`, the activation factor is 0 (inactive).

As to `FC(F)(F)c1cccc(-c2cc3ccccc3nc2N2CCCC2)c1`, the activation factor is 0.9 (inactive).

Take `O=C(Nc1cccc2ccccc12)N1CCN(Cc2ccc3c(c2)OCO3)CC1`: the activation factor is 0.6 (inactive).

`Cc1ccc(C(=O)N/C(=C/c2ccco2)C(=O)NCCc2c[nH]c3ccccc23)cc1C`: the activation factor is 0.5 (inactive).

As for `O=C(/C=C\NCC(=O)c1ccccc1)c1ccccc1`, the activation factor is 0.9 (inactive).

Turning to `O=c1c2ccccc2nc2n1C(CSCc1cccc(C(F)(F)F)c1)CS2` (centres undefined), the activation factor was 0.6 (inactive).

For `CC(=O)Cc1nsc(NC(=O)c2csc3c2CCCC3)n1`, the activation factor was 0.7 (inactive).

For the compound `COc1ccccc1N1CCN(C(=O)CSc2nnc(-c3ccoc3C)o2)CC1`, the activation factor was 0.7 (inactive).

Take `Cc1onc(-c2c(Cl)cccc2Cl)c1C(=O)c1c[nH]c(C(=O)NC2CC2)c1`: the activation factor was 0.9 (inactive).

For the compound `COc1ccccc1CNC(=O)C1CCCN(S(=O)(=O)c2cccc3cccnc23)C1` (centres undefined), the activation factor was 2.9 (active).

For `Cc1cc(C)nc(NC(=O)C(C)N2C(=O)c3ccccc3C2=O)n1` (centres undefined), the activation factor is 1.2 (inactive).

As to `COc1ccc(OC)c(NC(=O)c2cnn(-c3ccccc3Cl)c2NC(=O)c2ccco2)c1`, the activation factor was 0.8 (inactive).

For the compound `O=C(CN1CCOCC1)Nc1ccc(NC(=O)CN2CCOCC2)c(Cl)c1`, the activation factor is 1 (inactive).

Consider `CCOc1ccc(NC(=O)Nc2ccc(N(C)C(C)=O)cc2)cc1`, for which the activation factor was 1.1 (inactive).

Turning to `COc1ccc(S(=O)(=O)N2CCCCC2)cc1Br`, the activation factor is 2.1 (active).

With `Cc1ccc2c(c1)-c1c(ssc1=S)C(C)(C)N2C(=O)CN1C(=O)c2ccccc2C1=O`, the activation factor was 0.2 (inactive).

With `O=C(NC1CCCCC1)C1CC(=O)N(CCc2ccccc2)C1` (centres undefined), the activation factor was 1 (inactive).

Consider `COc1cc(OC)c(C(=O)Nc2ccc(N(C)C)cc2)cc1OC`, for which the activation factor was 0.7 (inactive).

Regarding `COC(=O)Cc1cc(=O)oc2c(C)c(O)ccc12`, the activation factor was 1.2 (inactive).

Regarding `Cc1cccc(NC(=O)C2CCCN2S(=O)(=O)c2ccc(F)cc2)c1C` (centres undefined), the activation factor is 2.5 (active).

With `O=C(NCc1ccco1)C1CCCN(S(=O)(=O)c2ccccc2)C1` (centres undefined), the activation factor was 0.7 (inactive).

In the case of `COc1ccc(Cl)cc1S(=O)(=O)N1CCN(CC(=O)C(C)(C)C)CC1`, the activation factor was 2.4 (active).

Regarding `Cc1ccc(S(=O)(=O)N2CCCC2C(=O)NCc2ccco2)cc1` (centres undefined), the activation factor was 1.5 (inactive).

In the case of `COc1ccccc1NC(=S)NC(=O)C(C)C`, the activation factor was 0.9 (inactive).

Regarding `CCN(c1ccccc1)S(=O)(=O)c1ccc(NC(=O)C(C)(C)C)cc1`, the activation factor was 0.7 (inactive).

On to `O=c1c2ccccc2nc2n1C(CSCc1ccccc1)CS2` (centres undefined), for which the activation factor was 0.9 (inactive).

On to `CCC(=O)Nc1ccc(S(=O)(=O)NCC2CCCO2)cc1` (centres undefined), for which the activation factor is 1 (inactive).

As for `O=C(O)C1CCCN(S(=O)(=O)c2cccc3cccnc23)C1` (centres undefined), the activation factor was 1.2 (inactive).

For `CCOc1ccc(S(=O)(=O)N2CCCCCC2)c2ccccc12`, the activation factor was 1.5 (inactive).

Take `CCOc1ccccc1NC(=O)Nc1cc(OC)ccc1OC`: the activation factor was 1 (inactive).

For the compound `COc1ccc(S(=O)(=O)Nc2ccc(S(=O)(=O)N3CCCCC3)cc2)cc1OC`, the activation factor is 0.1 (inactive).

Take `Cc1cc(OCCOc2cccc3cccnc23)c(C)cc1Cl`: the activation factor was 2.7 (active).

As to `Cc1cc(SCC(=O)c2ccccc2)nc(SCC(=O)c2ccccc2)n1`, the activation factor is 0.3 (inactive).

For the compound `O=C1c2ccccc2C(=O)N1Cc1cc(-c2ccccc2Cl)no1`, the activation factor is 2.3 (active).

In the case of `O=C(/C=C/c1ccccc1)c1ccoc1`, the activation factor was 0.8 (inactive).

Regarding `CCc1cccc2c(C=C(C#N)C#N)cn(CC(=O)N3CCCCC3)c12`, the activation factor was 1 (inactive).

As to `O=C(C(NS(=O)(=O)c1cccc2nsnc12)c1ccccc1)N1CCN(c2ccccc2)CC1` (centres undefined), the activation factor was 0 (inactive).

Take `O=C(NCc1ccccc1Cl)c1csc2c1CCCCC2`: the activation factor is 2.5 (active).

Regarding `COC(=O)/C=C/C(=O)NCc1ccco1`, the activation factor was 1 (inactive).

In the case of `CCN(c1ccccc1)S(=O)(=O)c1ccc(N)cc1`, the activation factor is 2.4 (active).

Take `O=C(CNC(=O)OCc1ccccc1)Oc1cc2oc(=O)cc(-c3ccccc3)c2cc1Cl`: the activation factor is 0.2 (inactive).
